The results in this text go back to paper PMC7862700, “An all-to-all approach to the identification of sequence-specific readers for epigenetic DNA modifications on cytosine”.

Holding throughout (assay): DAPPL (digital affinity profiling via proximity ligation, sequencing); 10 mM Tris-HCl pH 7.5, 50 mM NaCl, 1 mM DTT, 4% glycerol, room temperature, 30 min; GST-TFs on glutathione beads, 16-mer random dsDNA library, 0.1% formaldehyde crosslink after washing; high values mean tight binding
One assay deals with T1, FEV (Homo sapiens, UniProt Q99581 1-238).
T1 sequence: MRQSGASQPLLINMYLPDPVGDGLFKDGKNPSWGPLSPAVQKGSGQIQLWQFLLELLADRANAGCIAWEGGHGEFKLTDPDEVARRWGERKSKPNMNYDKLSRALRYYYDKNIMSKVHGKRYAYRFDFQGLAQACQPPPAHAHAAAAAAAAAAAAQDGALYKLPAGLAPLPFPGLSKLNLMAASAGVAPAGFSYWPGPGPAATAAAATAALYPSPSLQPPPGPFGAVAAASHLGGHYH
The conditions noted are these: protein: recombinant; tags: N-terminal GST; dsDNA, one strand shown. A digest of the protocol:
(§1)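 Beads coated with glutathione captured GST-fused human transcription factors that had been expressed in yeast, and the factors were then given DNA barcodes and pooled with a tag-only sample. The pools were incubated with 200 nmole of a random double-stranded 16-mer DNA library in Tris/NaCl/DTT/glycerol buffer for 30 min at room temperature, washed, crosslinked with 0.1% formaldehyde and proximity-ligated with BsaI/T4 ligase at 37 °C for 1 h. PCR amplification and Illumina NextSeq500 sequencing came last. Binding signal is each hexamer's read frequency for a factor divided by its frequency for the tag-only sample.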

A further assay deals with ETV5 (Homo sapiens, UniProt P41161 1-510). The conditions noted are these: protein: recombinant; tags: N-terminal GST; dsDNA, one strand shown. A digest of the protocol: as §1
Chain of ETV5 (P41161 whole entry): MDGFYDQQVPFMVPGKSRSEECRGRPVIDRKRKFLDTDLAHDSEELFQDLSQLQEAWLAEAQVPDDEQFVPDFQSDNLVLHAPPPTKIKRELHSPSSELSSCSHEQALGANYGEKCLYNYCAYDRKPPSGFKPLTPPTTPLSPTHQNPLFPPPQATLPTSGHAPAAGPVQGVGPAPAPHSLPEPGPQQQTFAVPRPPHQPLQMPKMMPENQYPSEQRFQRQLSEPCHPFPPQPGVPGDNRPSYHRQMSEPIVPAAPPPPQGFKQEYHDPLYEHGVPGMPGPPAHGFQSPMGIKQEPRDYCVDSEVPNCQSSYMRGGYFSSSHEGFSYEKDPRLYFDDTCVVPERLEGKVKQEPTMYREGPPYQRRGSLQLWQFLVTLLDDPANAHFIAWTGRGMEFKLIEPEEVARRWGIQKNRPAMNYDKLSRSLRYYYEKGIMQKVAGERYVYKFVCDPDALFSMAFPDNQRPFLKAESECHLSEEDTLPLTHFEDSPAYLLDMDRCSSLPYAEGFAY
The target in a further assay is HSF1 (Homo sapiens, UniProt Q00613 1-529). The conditions noted are these: protein: recombinant; tags: N-terminal GST; chain copies: 3; dsDNA, one strand shown. Summed up: as §1
Chain of HSF1 (Q00613 whole entry): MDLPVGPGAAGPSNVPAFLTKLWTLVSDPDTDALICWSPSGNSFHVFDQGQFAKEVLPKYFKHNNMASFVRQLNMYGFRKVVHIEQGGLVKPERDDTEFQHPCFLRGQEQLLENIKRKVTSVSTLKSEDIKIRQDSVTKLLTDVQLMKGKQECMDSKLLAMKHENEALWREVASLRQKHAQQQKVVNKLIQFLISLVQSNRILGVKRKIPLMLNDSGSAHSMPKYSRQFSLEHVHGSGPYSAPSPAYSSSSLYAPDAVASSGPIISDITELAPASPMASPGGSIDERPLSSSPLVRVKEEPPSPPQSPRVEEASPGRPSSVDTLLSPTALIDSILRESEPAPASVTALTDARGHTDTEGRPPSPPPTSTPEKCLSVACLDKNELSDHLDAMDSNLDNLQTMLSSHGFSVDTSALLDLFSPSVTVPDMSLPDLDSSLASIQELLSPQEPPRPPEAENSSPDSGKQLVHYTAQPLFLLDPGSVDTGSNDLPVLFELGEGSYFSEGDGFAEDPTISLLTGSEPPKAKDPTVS
The target of another assay is T2, SPIC (Homo sapiens, UniProt Q8N5J4 1-248).
T2 sequence: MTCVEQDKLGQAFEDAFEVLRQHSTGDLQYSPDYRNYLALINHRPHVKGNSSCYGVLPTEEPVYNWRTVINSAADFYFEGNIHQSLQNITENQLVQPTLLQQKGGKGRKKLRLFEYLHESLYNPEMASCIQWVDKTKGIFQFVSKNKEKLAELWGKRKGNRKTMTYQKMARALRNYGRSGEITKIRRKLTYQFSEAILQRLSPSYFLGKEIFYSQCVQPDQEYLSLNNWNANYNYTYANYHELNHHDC
The conditions noted are these: protein: recombinant; tags: N-terminal GST; dsDNA, one strand shown. Summed up: as §1

Another assay addresses ELF4 (Homo sapiens, UniProt Q99607 1-663). The conditions noted are these: protein: recombinant; tags: N-terminal GST; dsDNA, one strand shown. Summed up:
as §1

Another assay concerns the target T3, ELK4 (Homo sapiens, UniProt P28324-2 1-405).
T3 sequence: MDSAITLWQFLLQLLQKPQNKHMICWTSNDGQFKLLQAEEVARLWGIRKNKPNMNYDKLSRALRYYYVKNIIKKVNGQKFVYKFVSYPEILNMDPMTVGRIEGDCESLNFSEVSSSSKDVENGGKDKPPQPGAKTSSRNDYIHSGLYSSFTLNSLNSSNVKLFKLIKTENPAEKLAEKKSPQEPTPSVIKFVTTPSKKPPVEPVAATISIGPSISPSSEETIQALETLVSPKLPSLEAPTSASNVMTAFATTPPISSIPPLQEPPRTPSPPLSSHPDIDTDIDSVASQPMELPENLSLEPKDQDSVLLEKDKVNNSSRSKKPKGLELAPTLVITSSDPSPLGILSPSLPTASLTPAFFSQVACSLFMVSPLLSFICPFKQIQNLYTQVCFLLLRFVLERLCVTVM
The following applies: protein: recombinant; tags: N-terminal GST; dsDNA, one strand shown. Summed up: as §1

The next assay concerns the target T4, ETV2 (Homo sapiens, UniProt O00321 1-342).
T4 sequence: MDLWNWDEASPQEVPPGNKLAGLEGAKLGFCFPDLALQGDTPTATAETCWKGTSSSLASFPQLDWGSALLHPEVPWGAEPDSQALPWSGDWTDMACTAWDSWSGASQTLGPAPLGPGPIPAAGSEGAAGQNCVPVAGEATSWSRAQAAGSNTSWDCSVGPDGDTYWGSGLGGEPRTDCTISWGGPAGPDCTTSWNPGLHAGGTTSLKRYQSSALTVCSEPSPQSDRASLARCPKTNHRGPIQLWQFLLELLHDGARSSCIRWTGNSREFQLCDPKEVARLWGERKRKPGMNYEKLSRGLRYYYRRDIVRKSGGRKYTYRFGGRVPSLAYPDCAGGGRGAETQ
The conditions noted are these: protein: recombinant; tags: N-terminal GST; dsDNA, one strand shown. A digest of the protocol: as §1

The target of another assay is T5, ELF3 (Homo sapiens, UniProt P78545 1-371).
T5 sequence: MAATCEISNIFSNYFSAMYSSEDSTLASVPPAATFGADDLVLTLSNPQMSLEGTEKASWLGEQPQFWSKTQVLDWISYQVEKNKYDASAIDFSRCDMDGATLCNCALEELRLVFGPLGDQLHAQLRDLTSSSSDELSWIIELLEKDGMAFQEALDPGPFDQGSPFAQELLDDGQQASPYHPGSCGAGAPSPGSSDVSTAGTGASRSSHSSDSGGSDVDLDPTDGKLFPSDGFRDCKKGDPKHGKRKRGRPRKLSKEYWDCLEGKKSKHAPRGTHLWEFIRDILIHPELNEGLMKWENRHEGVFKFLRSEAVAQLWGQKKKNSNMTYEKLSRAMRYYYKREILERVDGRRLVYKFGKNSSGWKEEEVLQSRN
The following applies: protein: recombinant; tags: N-terminal GST; dsDNA, one strand shown. A digest of the protocol: as §1

A further assay has as its target CRX (Homo sapiens, UniProt O43186 1-299). The conditions noted are these: protein: recombinant; tags: N-terminal GST; dsDNA, one strand shown. Summed up:
as §1

In the next assay the target is ETV1 (Homo sapiens, UniProt P50549 1-477). The following applies: protein: recombinant; tags: N-terminal GST; dsDNA, one strand shown. Summed up: as §1
Chain of ETV1 (P50549 whole entry): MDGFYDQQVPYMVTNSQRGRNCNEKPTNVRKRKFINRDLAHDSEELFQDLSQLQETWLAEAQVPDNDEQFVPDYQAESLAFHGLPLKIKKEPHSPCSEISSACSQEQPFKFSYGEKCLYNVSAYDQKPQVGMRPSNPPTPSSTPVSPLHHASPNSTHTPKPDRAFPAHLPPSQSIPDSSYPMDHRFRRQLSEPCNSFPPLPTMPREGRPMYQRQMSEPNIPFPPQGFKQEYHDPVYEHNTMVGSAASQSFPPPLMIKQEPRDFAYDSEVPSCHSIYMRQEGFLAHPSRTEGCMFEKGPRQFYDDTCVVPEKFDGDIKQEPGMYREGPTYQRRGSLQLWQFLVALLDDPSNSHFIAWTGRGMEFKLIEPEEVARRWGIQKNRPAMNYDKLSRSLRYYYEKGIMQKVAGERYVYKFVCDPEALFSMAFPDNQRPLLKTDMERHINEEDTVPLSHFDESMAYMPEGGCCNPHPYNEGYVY
A further assay concerns the target T6, ERF (Homo sapiens, UniProt P50548 1-548).
T6 sequence: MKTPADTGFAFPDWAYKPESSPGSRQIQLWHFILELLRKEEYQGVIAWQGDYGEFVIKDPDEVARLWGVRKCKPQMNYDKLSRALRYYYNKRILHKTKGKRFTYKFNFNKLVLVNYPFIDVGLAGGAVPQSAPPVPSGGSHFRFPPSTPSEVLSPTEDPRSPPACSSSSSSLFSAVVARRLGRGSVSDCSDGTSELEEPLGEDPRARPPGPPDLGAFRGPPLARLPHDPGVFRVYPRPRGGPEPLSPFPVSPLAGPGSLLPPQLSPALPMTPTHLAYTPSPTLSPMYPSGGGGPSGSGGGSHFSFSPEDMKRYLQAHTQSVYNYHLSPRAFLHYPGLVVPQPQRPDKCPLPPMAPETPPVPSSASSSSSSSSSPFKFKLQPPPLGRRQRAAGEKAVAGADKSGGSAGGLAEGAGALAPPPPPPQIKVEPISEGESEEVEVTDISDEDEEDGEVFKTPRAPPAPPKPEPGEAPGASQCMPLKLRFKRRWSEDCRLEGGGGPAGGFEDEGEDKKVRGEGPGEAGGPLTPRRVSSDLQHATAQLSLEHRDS
The conditions noted are these: protein: recombinant; tags: N-terminal GST; dsDNA, one strand shown. A digest of the protocol: as §1

In another assay the target is T7, ETV3L (Homo sapiens, UniProt Q6ZN32 1-361).
T7 sequence: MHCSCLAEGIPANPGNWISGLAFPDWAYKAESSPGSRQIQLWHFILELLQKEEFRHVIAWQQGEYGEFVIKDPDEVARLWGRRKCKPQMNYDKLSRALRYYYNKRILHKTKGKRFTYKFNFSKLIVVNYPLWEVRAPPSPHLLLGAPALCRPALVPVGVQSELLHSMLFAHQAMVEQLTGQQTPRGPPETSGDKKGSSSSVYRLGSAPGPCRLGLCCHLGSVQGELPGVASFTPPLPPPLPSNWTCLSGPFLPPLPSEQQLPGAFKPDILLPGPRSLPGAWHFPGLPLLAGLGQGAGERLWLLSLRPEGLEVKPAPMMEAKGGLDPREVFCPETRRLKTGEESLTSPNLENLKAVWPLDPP
The conditions noted are these: protein: recombinant; tags: N-terminal GST; dsDNA, one strand shown. Summed up: as §1

The next assay deals with T8, ETS2 (Homo sapiens, UniProt P15036 1-469).
T8 sequence: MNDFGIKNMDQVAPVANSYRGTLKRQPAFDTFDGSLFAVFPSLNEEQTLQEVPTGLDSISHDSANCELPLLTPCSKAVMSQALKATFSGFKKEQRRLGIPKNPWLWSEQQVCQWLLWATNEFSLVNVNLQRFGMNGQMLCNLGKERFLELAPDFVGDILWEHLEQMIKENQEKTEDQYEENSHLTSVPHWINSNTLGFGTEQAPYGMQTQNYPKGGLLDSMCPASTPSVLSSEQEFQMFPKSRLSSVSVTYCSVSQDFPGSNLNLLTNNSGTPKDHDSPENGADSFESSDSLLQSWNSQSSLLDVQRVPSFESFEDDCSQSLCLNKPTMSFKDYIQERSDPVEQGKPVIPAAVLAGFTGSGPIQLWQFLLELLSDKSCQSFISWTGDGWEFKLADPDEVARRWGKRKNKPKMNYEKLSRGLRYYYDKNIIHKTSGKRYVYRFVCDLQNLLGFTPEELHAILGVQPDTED
The following applies: protein: recombinant; tags: N-terminal GST; dsDNA, one strand shown. Summed up: as §1

Another assay addresses T9, SPDEF (Homo sapiens, UniProt O95238 1-335).
T9 sequence: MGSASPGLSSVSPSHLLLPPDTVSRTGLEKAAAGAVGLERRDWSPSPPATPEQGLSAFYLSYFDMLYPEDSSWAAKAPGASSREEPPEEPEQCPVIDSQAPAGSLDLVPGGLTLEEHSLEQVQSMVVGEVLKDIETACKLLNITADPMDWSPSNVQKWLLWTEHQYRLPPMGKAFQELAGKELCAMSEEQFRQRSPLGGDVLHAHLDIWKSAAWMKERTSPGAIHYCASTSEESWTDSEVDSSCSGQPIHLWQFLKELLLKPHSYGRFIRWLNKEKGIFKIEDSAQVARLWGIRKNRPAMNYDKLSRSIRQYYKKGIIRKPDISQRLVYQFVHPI
The following applies: protein: recombinant; tags: N-terminal GST; dsDNA, one strand shown. A digest of the protocol:
as §1

For the next assay, the target named is T10, ETV7 (Homo sapiens, UniProt Q9Y603 1-341).
T10 sequence: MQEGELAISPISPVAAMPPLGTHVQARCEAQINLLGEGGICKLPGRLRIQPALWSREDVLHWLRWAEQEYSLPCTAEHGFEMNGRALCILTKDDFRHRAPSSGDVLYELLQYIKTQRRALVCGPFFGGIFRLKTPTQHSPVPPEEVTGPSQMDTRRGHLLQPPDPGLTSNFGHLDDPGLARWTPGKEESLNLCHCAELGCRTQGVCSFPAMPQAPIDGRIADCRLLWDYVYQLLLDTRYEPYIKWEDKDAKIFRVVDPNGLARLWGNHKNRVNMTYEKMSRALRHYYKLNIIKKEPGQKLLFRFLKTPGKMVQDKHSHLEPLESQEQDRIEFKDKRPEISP
The conditions noted are these: protein: recombinant; tags: N-terminal GST; dsDNA, one strand shown. A digest of the protocol: as §1

The target of the next assay is T11, ELF5 (Homo sapiens, UniProt Q9UKW6-2 1-255).
T11 sequence: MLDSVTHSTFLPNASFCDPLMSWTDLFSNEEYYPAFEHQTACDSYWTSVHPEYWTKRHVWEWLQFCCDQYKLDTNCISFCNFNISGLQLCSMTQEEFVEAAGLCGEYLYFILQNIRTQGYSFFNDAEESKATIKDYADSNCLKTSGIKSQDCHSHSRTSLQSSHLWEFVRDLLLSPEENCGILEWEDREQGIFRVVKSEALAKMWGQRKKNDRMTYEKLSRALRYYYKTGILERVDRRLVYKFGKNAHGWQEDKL
The following applies: protein: recombinant; tags: N-terminal GST; dsDNA, one strand shown. Summed up: as §1

A further assay deals with T12, ETV3 (Homo sapiens, UniProt P41162-2 1-143).
T12 sequence: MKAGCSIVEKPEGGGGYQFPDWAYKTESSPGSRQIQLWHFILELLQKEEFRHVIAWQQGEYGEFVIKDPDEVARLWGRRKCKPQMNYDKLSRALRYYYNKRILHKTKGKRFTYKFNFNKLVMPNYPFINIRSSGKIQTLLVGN
The following applies: protein: recombinant; tags: N-terminal GST; dsDNA, one strand shown. A digest of the protocol:
as §1

The next assay deals with ETV6 (Homo sapiens, UniProt P41212 1-452). The following applies: protein: recombinant; tags: N-terminal GST; dsDNA, one strand shown. Summed up: as §1
Chain of ETV6 (P41212 whole entry): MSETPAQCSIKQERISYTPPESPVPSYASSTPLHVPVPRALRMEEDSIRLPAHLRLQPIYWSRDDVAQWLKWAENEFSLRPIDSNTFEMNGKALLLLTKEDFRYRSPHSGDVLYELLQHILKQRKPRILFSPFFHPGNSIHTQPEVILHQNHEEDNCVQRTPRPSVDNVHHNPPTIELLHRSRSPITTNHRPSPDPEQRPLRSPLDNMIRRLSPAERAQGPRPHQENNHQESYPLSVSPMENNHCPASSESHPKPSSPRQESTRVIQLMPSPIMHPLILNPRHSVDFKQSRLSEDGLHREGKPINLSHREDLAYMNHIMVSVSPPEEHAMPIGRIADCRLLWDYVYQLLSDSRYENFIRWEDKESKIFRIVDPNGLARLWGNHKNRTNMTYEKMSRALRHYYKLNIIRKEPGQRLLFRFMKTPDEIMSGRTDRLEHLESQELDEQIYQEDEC

Chain of ELF4 (Q99607 whole entry): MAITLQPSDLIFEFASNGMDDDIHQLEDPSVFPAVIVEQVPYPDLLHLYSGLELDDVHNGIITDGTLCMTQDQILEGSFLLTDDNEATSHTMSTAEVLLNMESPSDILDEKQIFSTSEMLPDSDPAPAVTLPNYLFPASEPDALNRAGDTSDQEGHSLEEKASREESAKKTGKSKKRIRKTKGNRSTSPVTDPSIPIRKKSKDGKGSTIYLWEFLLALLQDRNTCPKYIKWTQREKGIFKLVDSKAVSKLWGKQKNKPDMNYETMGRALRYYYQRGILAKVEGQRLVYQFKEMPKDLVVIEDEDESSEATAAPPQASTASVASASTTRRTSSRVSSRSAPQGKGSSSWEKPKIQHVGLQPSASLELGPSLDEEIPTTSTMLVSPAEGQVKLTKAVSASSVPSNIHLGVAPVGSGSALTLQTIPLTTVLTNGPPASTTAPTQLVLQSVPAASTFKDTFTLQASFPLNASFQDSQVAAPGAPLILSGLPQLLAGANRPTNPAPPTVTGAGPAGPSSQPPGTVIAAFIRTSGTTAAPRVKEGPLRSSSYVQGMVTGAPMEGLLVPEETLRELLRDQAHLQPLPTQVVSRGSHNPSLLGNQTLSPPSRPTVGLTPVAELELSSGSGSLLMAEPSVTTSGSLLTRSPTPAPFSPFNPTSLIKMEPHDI
Chain of CRX (O43186 whole entry): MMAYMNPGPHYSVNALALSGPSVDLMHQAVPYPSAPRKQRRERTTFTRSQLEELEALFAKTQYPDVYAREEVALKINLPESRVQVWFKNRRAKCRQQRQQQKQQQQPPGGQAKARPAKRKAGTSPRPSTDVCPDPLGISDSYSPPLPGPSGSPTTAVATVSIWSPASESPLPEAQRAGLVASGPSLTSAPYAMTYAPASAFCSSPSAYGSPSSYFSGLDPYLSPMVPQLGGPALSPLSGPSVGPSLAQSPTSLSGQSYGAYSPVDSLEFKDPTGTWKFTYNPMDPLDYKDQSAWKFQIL

With CTCGCA, the binding signal is 1.32 fold enrichment (6-mer frequency, TF over GST control) with FEV; 1.19 fold enrichment (6-mer frequency, TF over GST control) with ETV5; 1.61 fold enrichment (6-mer frequency, TF over GST control) with HSF1; 1.43 fold enrichment (6-mer frequency, TF over GST control) in the assay with SPIC; 1.26 fold enrichment (6-mer frequency, TF over GST control) with ELF4; 1.29 fold enrichment (6-mer frequency, TF over GST control) in the assay with ELK4. Also, the binding signal was 1.34 fold enrichment (6-mer frequency, TF over GST control) in the assay with ETV2; 1.26 fold enrichment (6-mer frequency, TF over GST control) with ELF3; 1.2 fold enrichment (6-mer frequency, TF over GST control) with CRX; 1.26 fold enrichment (6-mer frequency, TF over GST control) with ETV1; 1.26 fold enrichment (6-mer frequency, TF over GST control) in the assay with ERF; 1.3 fold enrichment (6-mer frequency, TF over GST control) in the assay with ETV3L. Besides, the binding signal is 1.35 fold enrichment (6-mer frequency, TF over GST control) with ETS2; 1.2 fold enrichment (6-mer frequency, TF over GST control) with SPDEF; 1.23 fold enrichment (6-mer frequency, TF over GST control) in the assay with ETV7; 1.15 fold enrichment (6-mer frequency, TF over GST control) with ELF5; 1.34 fold enrichment (6-mer frequency, TF over GST control) in the assay with ETV3; 1.19 fold enrichment (6-mer frequency, TF over GST control) with ETV6.
